Measured values from PubChem BioAssay (NCATS).
Results filed as inconclusive are left out. Entries that show only a call come without a potency. Active and inactive are the calls of the source. Calls come from the whole dose curve; as a rule, active = well fitted curve in the direction sought with a large enough effect; inconclusive = small, poorly fitted or top-dose-only effect, or another doubt; inactive = no such curve, though single readings can be large; an effect the other way counts as inactive or inconclusive.

Test system: not listed separately
Experiment: Primary fluorescence-based thiol-reactive (MSTI) qHTS assay for identification of artifact compounds. (AID 1845221); note: nearly all actives have a fitted effect of over 65% in size; note: potency is the fitted concentration of half-maximal effect
Details: MSTI thiol-reactivity probe, 1 h; series mostly up to 53.8 µM
Method in brief: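 qHTS titration of compound; 4 uM MSTI, PBS pH 7.4, 2% DMSO; 1 h RT, dark; fluorescence 525/598 nm; normalized to Acetyl-MSTI and MSTI; 4-parameter Hill fit.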
With COc1cccc(-n2nc(C(=O)O)cc2-c2ccc(C3CCCCC3)c(Cl)c2)c1 the Potency was “inactive”. For Cc1nnc(C(C)C)n1C1CC2CCC(C1)N2CCC(NC(=O)C1CCC(F)(F)CC1)c1ccccc1 (stereo unspecified), the Potency was “inactive”. For CC(C)(C)NCC(O)COc1cccc2c1CCCC2=O (stereo unspecified), the Potency was “inactive”. For COC1C=C([C@@H]2CC=C3[C@@]4(C)C(CC[C@]32C)[C@@]2(C)C=CC(=O)C(C)(C)C2C[C@H]4OC(C)=O)C(=O)O1 (stereo partly specified), the Potency was “inactive”. With CC(NCc1ccc(OCc2cccc(F)c2)cc1)C(N)=O (stereo unspecified) the Potency was “inactive”. With CCC[C@@H]1C[C@@H](C(=O)N[C@H](C(C)Cl)[C@H]2O[C@H](SC)[C@H](O)[C@@H](O)[C@H]2O)N(C)C1 (stereo partly specified) the Potency was “inactive”. For COC(=O)[C@@H]1C2CC3c4[nH]c5ccccc5c4CCN3CC2CC[C@@H]1O (stereo partly specified), the Potency was “inactive”. For Nc1nc(CC(=O)Nc2ccc(CCNCC(O)c3ccccc3)cc2)cs1 (stereo unspecified), the Potency was “inactive”. With CC1C/C=C/C=C\CCCCC(O)C/C=C/C(=O)O1 (stereo unspecified) the Potency was “inactive”. In the case of C=C1C[C@@]23CC[C@@H]4[C@](C)(C(=O)O)CCC[C@@]4(C)C2=CC[C@H]1C3, the Potency is reported as “inactive”. With CCOc1c2c(c(OCC)c3ccccc13)C(=O)N(c1ccc(CC(=O)NS(=O)(=O)c3ccccc3)cc1)C2 the Potency was “inactive”. With c1ccc(Nc2nc3c(s2)CCCc2[nH]ncc2-3)nc1 the Potency was 1.5 µM (active). For C[C@@H]1C/C=C/C=C\C=C\C=C\[C@H](O[C@@H]2O[C@H](C)[C@@H](O)[C@H](N)[C@@H]2O)C[C@@H]2O[C@](O)(C[C@@H](O)C[C@H]3O[C@@H]3/C=C/C(=O)O1)C[C@H](O)[C@H]2C(=O)O, the Potency was “inactive”. With O=C(O)c1cnn(-c2nc3cc(OC(F)(F)F)c(Cl)cc3[nH]2)c1 the Potency was “inactive”. With C/C=C(/C)C(=O)O[C@H]1C=C(C)C[C@H](OC(=O)c2ccc(O)cc2)C2[C@](O)(C(C)C)CC[C@@]21C (stereo partly specified) the Potency was “inactive”. In the case of CCC[C@@H]1C[C@@H](C(=O)N[C@@H]([C@H]2O[C@H](SC)[C@H](O)[C@@H](O)[C@@H]2O)[C@@H](C)O)N(C)C1, the Potency is reported as “inactive”. For O=C(O)C[C@@H](NC(=O)c1cc(-c2ccc(-c3ccncc3)cc2)cs1)c1ccccc1, the Potency was “inactive”.

Test system: Nanoluciferase (engineered Oplophorus gracilirostris luciferase)
Experiment: Primary Nanoluciferase (NLuc) qHTS assay for identification of artifact compounds. (AID 1845222); note: potency is the fitted concentration of half-maximal effect
Details: NLuc-conditioned medium, Nano-Glo luminescence, 5 min; series mostly up to 54.1 µM
Method in brief: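 S16 cell supernatant NLuc, 1:55; cpds qHTS; 15 min RT dark; Nano-Glo substrate 1:100, 5 min; luminescence; Hill fit of % inhibition.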
In the case of COc1cccc(-n2nc(C(=O)O)cc2-c2ccc(C3CCCCC3)c(Cl)c2)c1, the Potency is reported as “inactive”. In the case of Cc1nnc(C(C)C)n1C1CC2CCC(C1)N2CCC(NC(=O)C1CCC(F)(F)CC1)c1ccccc1 (stereo unspecified), the Potency is reported as “inactive”. For CC(C)(C)NCC(O)COc1cccc2c1CCCC2=O (stereo unspecified), the Potency was “inactive”. For COC1C=C([C@@H]2CC=C3[C@@]4(C)C(CC[C@]32C)[C@@]2(C)C=CC(=O)C(C)(C)C2C[C@H]4OC(C)=O)C(=O)O1 (stereo partly specified), the Potency was “inactive”. For CCC[C@@H]1C[C@@H](C(=O)N[C@H](C(C)Cl)[C@H]2O[C@H](SC)[C@H](O)[C@@H](O)[C@H]2O)N(C)C1 (stereo partly specified), the Potency was “inactive”. For Cn1c(=O)cc(N2CCCC(N)C2)n(Cc2ccccc2C#N)c1=O (stereo unspecified), the Potency was “inactive”. In the case of COC(=O)[C@@H]1C2CC3c4[nH]c5ccccc5c4CCN3CC2CC[C@@H]1O (stereo partly specified), the Potency is reported as “inactive”. With Nc1nc(CC(=O)Nc2ccc(CCNCC(O)c3ccccc3)cc2)cs1 (stereo unspecified) the Potency was “inactive”. With CC1C/C=C/C=C\CCCCC(O)C/C=C/C(=O)O1 (stereo unspecified) the Potency was “inactive”. For C=C1C[C@@]23CC[C@@H]4[C@](C)(C(=O)O)CCC[C@@]4(C)C2=CC[C@H]1C3, the Potency was “inactive”. For C#Cc1cnc2[nH]c(=O)n(C(CC)CC)c2n1, the Potency was “inactive”. For CCOc1c2c(c(OCC)c3ccccc13)C(=O)N(c1ccc(CC(=O)NS(=O)(=O)c3ccccc3)cc1)C2, the Potency was 12 µM (active). In the case of C=Cc1cc(O)cc2nc(-c3ccc(O)c(F)c3)oc12, the Potency is reported as “inactive”. With c1ccc(Nc2nc3c(s2)CCCc2[nH]ncc2-3)nc1 the Potency was “inactive”. In the case of C/C=C(/C)C(=O)O[C@H]1C=C(C)C[C@H](OC(=O)c2ccc(O)cc2)C2[C@](O)(C(C)C)CC[C@@]21C (stereo partly specified), the Potency is reported as “inactive”. In the case of CCC[C@@H]1C[C@@H](C(=O)N[C@@H]([C@H]2O[C@H](SC)[C@H](O)[C@@H](O)[C@@H]2O)[C@@H](C)O)N(C)C1, the Potency is reported as “inactive”. In the case of CC[C@@H](c1ccc(F)c(F)c1)n1c(C(=O)OC)c(-c2ccno2)[nH]c1=S, the Potency is reported as “inactive”.

Test system: not listed separately
Experiment: Primary redox qHTS assay for identification of artifact compounds. (AID 1845223)
Details: Amplex Red/HRP redox cycling with DTT, fluorescence; series mostly up to 53.8 µM
Method in brief: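 Redox-cycling detection via DTT (250 uM final) oxidation coupled to Amplex Red (25 uM)/HRP (250 mU/mL) in HBSS. 15 min preincubation plus 30 min after DTT, room temperature. Ex/Em 525/598 nm; 4-parameter Hill fit against DMSO and 10 uM DA3003.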
In the case of COc1cccc(-n2nc(C(=O)O)cc2-c2ccc(C3CCCCC3)c(Cl)c2)c1, the Potency is reported as “inactive”. With Cc1nnc(C(C)C)n1C1CC2CCC(C1)N2CCC(NC(=O)C1CCC(F)(F)CC1)c1ccccc1 (stereo unspecified) the Potency was “inactive”. In the case of CC(C)(C)NCC(O)COc1cccc2c1CCCC2=O (stereo unspecified), the Potency is reported as “inactive”. For COC1C=C([C@@H]2CC=C3[C@@]4(C)C(CC[C@]32C)[C@@]2(C)C=CC(=O)C(C)(C)C2C[C@H]4OC(C)=O)C(=O)O1 (stereo partly specified), the Potency was “inactive”. For CC(NCc1ccc(OCc2cccc(F)c2)cc1)C(N)=O (stereo unspecified), the Potency was “inactive”. For CCC[C@@H]1C[C@@H](C(=O)N[C@H](C(C)Cl)[C@H]2O[C@H](SC)[C@H](O)[C@@H](O)[C@H]2O)N(C)C1 (stereo partly specified), the Potency was “inactive”. With Cn1c(=O)cc(N2CCCC(N)C2)n(Cc2ccccc2C#N)c1=O (stereo unspecified) the Potency was “inactive”. With COC(=O)[C@@H]1C2CC3c4[nH]c5ccccc5c4CCN3CC2CC[C@@H]1O (stereo partly specified) the Potency was “inactive”. For Nc1nc(CC(=O)Nc2ccc(CCNCC(O)c3ccccc3)cc2)cs1 (stereo unspecified), the Potency was “inactive”. For CC1C/C=C/C=C\CCCCC(O)C/C=C/C(=O)O1 (stereo unspecified), the Potency was “inactive”. For C=C1C[C@@]23CC[C@@H]4[C@](C)(C(=O)O)CCC[C@@]4(C)C2=CC[C@H]1C3, the Potency was “inactive”. In the case of C#Cc1cnc2[nH]c(=O)n(C(CC)CC)c2n1, the Potency is reported as “inactive”. For CCOc1c2c(c(OCC)c3ccccc13)C(=O)N(c1ccc(CC(=O)NS(=O)(=O)c3ccccc3)cc1)C2, the Potency was “inactive”. For C=Cc1cc(O)cc2nc(-c3ccc(O)c(F)c3)oc12, the Potency was “inactive”. In the case of c1ccc(Nc2nc3c(s2)CCCc2[nH]ncc2-3)nc1, the Potency is reported as “inactive”. With C[C@@H]1C/C=C/C=C\C=C\C=C\[C@H](O[C@@H]2O[C@H](C)[C@@H](O)[C@H](N)[C@@H]2O)C[C@@H]2O[C@](O)(C[C@@H](O)C[C@H]3O[C@@H]3/C=C/C(=O)O1)C[C@H](O)[C@H]2C(=O)O the Potency was “inactive”. In the case of O=C(O)c1cnn(-c2nc3cc(OC(F)(F)F)c(Cl)cc3[nH]2)c1, the Potency is reported as “inactive”. With CC(=O)Oc1cc2c(s1)CCN([C@H](C(=O)C1CC1)c1ccccc1F)C2 the Potency was “inactive”. In the case of C/C=C(/C)C(=O)O[C@H]1C=C(C)C[C@H](OC(=O)c2ccc(O)cc2)C2[C@](O)(C(C)C)CC[C@@]21C (stereo partly specified), the Potency is reported as “inactive”. With CCC[C@@H]1C[C@@H](C(=O)N[C@@H]([C@H]2O[C@H](SC)[C@H](O)[C@@H](O)[C@@H]2O)[C@@H](C)O)N(C)C1 the Potency was “inactive”. With O=C(O)C[C@@H](NC(=O)c1cc(-c2ccc(-c3ccncc3)cc2)cs1)c1ccccc1 the Potency was “inactive”. For CC[C@@H](c1ccc(F)c(F)c1)n1c(C(=O)OC)c(-c2ccno2)[nH]c1=S, the Potency was “inactive”.
